Consider 5 compounds from PubChem BioAssay AID492960 (National Center for Advancing Translational Sciences (NCATS), 2010).

Records with an inconclusive call do not appear. Entries that show only a call come without a potency. Active and inactive are the calls of the source. The call rests on the fitted dose curve; in most records, active means well fitted curve in the direction sought with a large enough effect; inconclusive means small, poorly fitted or top-dose-only effect, or effect the other way, or another doubt; inactive means no such curve, though single readings can be large or run the other way.

A short description of the assay: Secondary Assay for lipid storage modulators: HepG2 cell LDSA assay for probe SAR. Conditions: HepG2 lipid droplet BODIPY, laser-scanning cytometry, 18-24 h; series mostly up to 46.1 µM. The text has this:
NIH Molecular Libraries Probe Production Centers Network [MLPCN] NIH Chemical Genomics Center [NCGC] MLPCN Grant: 1 R03 MH085686-01 Assay Submitter (PI): Beller, Mathias; Max-Planck-Institut fur Biophysikalische Chemie NCGC Assay Overview: Storing lipids as a reservoir for energy or the anabolism of elementary metabolites is a common feature of probably all cells and is conserved from bacteria to humans. The universal cellular lipid storage organelle is the so-called lipid storage droplet (LD). Although ubiquitous, LDs share a simple structure composed of a hydrophobic core that harbors the storage lipids, which is shielded by a droplet-specific phospholipid monolayer to which proteins are attached. The current model of LD biogenesis involves an incorporation of the lipid core into the membrane leaflets of the endoplasmic reticulum (ER) followed by a subsequent budding-like maturation of a LD, which ultimately pinches off. Once released, LD volume can increase by localized lipogenesis or fusion of existing droplet. Storage lipids are re-mobilized enzymatically by lipase activity. Lipase regulation in the adipocyte is heavily studied and involves multiple components including catecholamine signaling, the LD-associated proteins Perilipin and comparative gene identification (CGI-58) and at least two lipases named hormone sensitive lipase (HSL) and adipocyte triglyceride lipase (ATGL). LD regulation outside of the adipocyte is poorly understood and only few components are known. However, there is an urgent need to learn more about ectopic fat depots as mislocalized storage of lipids, for example in the liver or muscle, is an eminent health problem associated with insulin resistance or the metabolic syndrome.
NCGC Assay Protocol Summary: The assay was performed with HepG2 cells, using an oleic acid feeding protocol similar to the S3 assay. We dispensed 4 uL of cells to give 700 cells/well into Greiner bio-one 1,536-well plates (black walled, clear bottom). Triacsin C (Sigma-Aldrich T-4540), an inhibitor of long-chain fatty acyl CoA synthetase that blocks synthesis of triglycerides, was used as a positive control for lipid under-storage using a final concentration of 20 uM. The orexin antagonist, SB408124 - previously identified to stimulate lipid over-storage, was used as a positive control for lipid over-storage using a final concentration of 20 uM. A total of 23 nL of compound solution of different concentrations were transferred to the assay plates using a Kalypsys pin tool equipped with a 1,536-pin array containing 10-nL slotted pins (FP1S10, 0.457-mm diameter, 50.8 mm long; V&P Scientific). One microliter of oleic acid was added (400 uM final concentration), and the plate was lidded with stainless steel rubber gasket lined lids containing pinholes. After 18-24 h incubation at […] and 95% humidity, 4 uL of the dyes BODIPY 493/503 (Molecular Probes) and the Cell Tracker Red CMTPX dye (Molecular Probes) were added to the wells to stain lipid droplets and enumerate cell number, respectively. Fluorescence was detected by excitation of the fluorophores with a 488-nm laser on an Acumen Explorer (TTP Lab Tech). The total intensity in channel 2 (500-530 nm) reflected lipid droplet accumulation. Cells were detected using channel 3 (575-640 nm) with 5-um width and 100-um depth filters. The ratio of the number of objects in PMT channel 2 over the number of objects in PMT channel 3 was also calculated. […]
As for `CCOc1ccc(CCNC(=O)c2ccc(C(=O)c3ccccc3)cc2)cc1OCC`, the Potency result was “inactive”.
The result for `CCOc1ccc(CCNC(=O)c2ccc(Oc3ccccc3)cc2)cc1OCC` reads “inactive”.
In the case of `CCOc1ccc(CCNC(=O)c2ccccc2)cc1OCC` it was “inactive”; in that of `CCOC(=O)C1CCN(C(=O)C2(NC(=O)Nc3ccccc3Cl)CCCC2)CC1`, “inactive”.
The result for `CCC/C=C/C/C=C/C=C/C=N/NN=O` reads 0.396 µM (active).
